This assay concerns the target VTCN1, Q7Z7D3.

Unmarked numbers belong to inactive results. No rule for the calls is given here.

Sequence of VTCN1, Q7Z7D3 (Q7Z7D3 whole entry): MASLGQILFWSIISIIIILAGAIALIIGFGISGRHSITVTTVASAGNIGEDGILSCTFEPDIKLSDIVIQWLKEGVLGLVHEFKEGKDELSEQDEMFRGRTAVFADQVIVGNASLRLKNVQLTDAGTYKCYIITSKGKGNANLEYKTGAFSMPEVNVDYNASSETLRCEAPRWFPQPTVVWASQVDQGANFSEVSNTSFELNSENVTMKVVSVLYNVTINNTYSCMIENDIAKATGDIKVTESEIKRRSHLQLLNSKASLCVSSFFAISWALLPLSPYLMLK

B1: design_600_24101276-ad9d-4944-b73e-53bb160363ad_2225_dldesign_0_cycle1_af2pred (protein)
chain: MSEGLKEAAKELVEELRETIATKSPEQARGELTLARSSAKSIEKLDPESGKELLAKVEELEKELEAKAAA
Turning to B1, the “binding in a display sort” value was “not found”.

B2: design_600_24101276-ad9d-4944-b73e-53bb160363ad_2022_dldesign_0_cycle1_af2pred (protein)
chain: MKEEAKKLAKEAKEKAKEGAANPAYKKAITLYNEALADFRAAEATGSKEAFEEGKEYFKKAEEEEKKVKEKLEKE
With B2, the “binding in a display sort” value is “not found”.

B3: design_600_24101276-ad9d-4944-b73e-53bb160363ad_2211_dldesign_0_cycle1_af2pred (protein)
chain: SEAYEEAKKEAEAAVKALKELAKEKPEAKEKAEKLIKRVEEELKKAEEGNEEAARIAKGSIEARKLAAESVLKT
Turning to B3, the “binding in a display sort” value is “not found”.

B4: design_601_c3fd07b4-2f34-4ad8-bd4e-2749faf628eb_419_dldesign_0_cycle1_af2pred (protein)
chain: GKEELLKKAKKAMEETKKAIKEGKKLIKEGASKEELEKAAEELRKKAKEVRELGKELPELKPEAAKVAQEAYETAAELDVEAKKK
Turning to B4, the “binding in a display sort” value is “not found”.

B5: design_601_c3fd07b4-2f34-4ad8-bd4e-2749faf628eb_1417_dldesign_0_cycle1_af2pred (protein)
chain: EEEKLKEAAKRLHEAREKTNEAEQKLKLEGKKNAEELKKELEAAAKVAKAVAEEVKANPEYAKIAETLAKRAEKAAQEA
On to B5, for which the “binding in a display sort” value was “not found”.

B6: design_601_c3fd07b4-2f34-4ad8-bd4e-2749faf628eb_1122_dldesign_0_cycle1_af2pred (protein)
chain: MEEEKIRKRQAELLKEEAEKEMAAAKASTDAAEAANLGLFARQLYRSAAKIDKENKEEYLKLAEKAEEETKAIVAAKKAA
For the molecule B6, the “binding in a display sort” value was “not found”.

B7: design_601_c3fd07b4-2f34-4ad8-bd4e-2749faf628eb_190_dldesign_0_cycle1_af2pred (protein)
chain: SMEGQELKDKAVDALGDAHLLKIKGKEIDPEIVKIAEKAEEAAKKALKLIKEGNLEEAKEELEKAEELVKKAKELLKKKE
As to B7, the “binding in a display sort” value is “not found”.

B8: design_601_c3fd07b4-2f34-4ad8-bd4e-2749faf628eb_648_dldesign_0_cycle1_af2pred (protein)
chain: GTEEALERVRRGAERARRLLDEARKYGADKEKVDALTKEADEALAAAEENPEKAPEYLKRIAEISAEAAELRAEAFAKK
Consider B8, for which the “binding in a display sort” value is “not found”.

B9: design_601_c3fd07b4-2f34-4ad8-bd4e-2749faf628eb_257_dldesign_0_cycle1_af2pred (protein)
chain: VELAKEMKKLIAEAARAAKEDPKKAAKLLKEAAKKAKEIGEIAEPAAKLLEEAAKLLEEGPEKAPEAATLLSEARAEANYVIKSLEL
B9: the “binding in a display sort” value was “not found”.

B10: design_601_c3fd07b4-2f34-4ad8-bd4e-2749faf628eb_72_dldesign_0_cycle1_af2pred (protein)
chain: AAAAAAKKAEADATQLDLIAKSTEAIKDKVSPETVADVFAPAAAAYEKAAKLWSGNPAKAAEFKAKAKEMKAKYEKAKKEAE
On to B10, for which the “binding in a display sort” value is “not found”.

B11: design_600_24101276-ad9d-4944-b73e-53bb160363ad_2443_dldesign_0_cycle1_af2pred (protein)
chain: VEEAEKRAKRLKEEAEKAAKELAKEGGEEKAKELLEKAKEAAEKFLEAAKKGDGKAAADYLSEARGYIAELRIEAKKLK
Regarding B11, the “binding in a display sort” value was “not found”.

B12: design_600_24101276-ad9d-4944-b73e-53bb160363ad_1891_dldesign_0_cycle1_af2pred (protein)
chain: GLEEEKKAVEEQKKKVEETGKKALEMAKSGEKAEEGLESLKKLIEETKEFAKKSKLKALAAEVTQLALEKLSEAKFELSKSKA
Turning to B12, the “binding in a display sort” value is “not found”.

B13: design_600_24101276-ad9d-4944-b73e-53bb160363ad_1965_dldesign_0_cycle1_af2pred (protein)
chain: SEELEKVAKEAKEAAKERIEYAKKAAEANPALAETAKRMIEGAKELAKKVEKYAKEGDLKKAERERLRIESRKEQAKETLKKL
In the case of B13, the “binding in a display sort” value is “not found”.

B14: design_601_c3fd07b4-2f34-4ad8-bd4e-2749faf628eb_877_dldesign_0_cycle1_af2pred (protein)
chain: NEKAKEALKENKEAAELARKLAKEGIAPEEAARLAQKLQETAAVMKMADKVPKETLEEAIKEGKKAAEEVKKLAKA
On to B14, for which the “binding in a display sort” value is “not found”.

B15: design_601_c3fd07b4-2f34-4ad8-bd4e-2749faf628eb_587_dldesign_0_cycle1_af2pred (protein)
chain: NEEKAKTALSEGNAYYRMALDAVKIGVKKEDVLALIDEAEKYFEKAAELYKDNPEKAKKIKELGKEKTEEARKALEEA
On to B15, for which the “binding in a display sort” value was “not found”.

B16: design_601_c3fd07b4-2f34-4ad8-bd4e-2749faf628eb_821_dldesign_0_cycle1_af2pred (protein)
chain: EAAAAAAAGEEARRLTRKRLERAEEAEKTKSPLQAANAWLAASEFARHAAEALAKNYPSATETIAELRALAEEAEAKAKELL
As for B16, the “binding in a display sort” value was “not found”.

B17: design_600_24101276-ad9d-4944-b73e-53bb160363ad_2193_dldesign_0_cycle1_af2pred (protein)
chain: SLEKEIEKLAKELKKAKELDPKTAAEELRKIAKEARKVGKEAAKKDKELAKKAAKLAQEAYEAAAEKEQQARLE
B17: the “binding in a display sort” value was “not found”.

B18: design_601_c3fd07b4-2f34-4ad8-bd4e-2749faf628eb_352_dldesign_0_cycle1_af2pred (protein)
chain: AKEDQEASSEMMRYLTKAGKLAKEIGEEEYEKALKEREKVLELSVEDPKKGLEAAKEVLKEYEEKYKKAEEEKKA
Regarding B18, the “binding in a display sort” value is “not found”.

B19: design_600_24101276-ad9d-4944-b73e-53bb160363ad_1759_dldesign_0_cycle1_af2pred (protein)
chain: GEEASKKAKEDAKLVSEAAKYAKEAGKYAKKIAELKPEKAEEAKKIKEKSAKLLYELADNIEDEEKAKEYLDEIKKLYKEAEELYKEA
With B19, the “binding in a display sort” value was “not found”.

B20: design_601_c3fd07b4-2f34-4ad8-bd4e-2749faf628eb_1384_dldesign_0_cycle1_af2pred (protein)
chain: SKIELLKKAAEYVEEAAKLAKEGGRVSDVIKLLQKAYELAKKAGDEETAKLIKEAAFAVPDPEKAYKLLKEAAERLKEKAKKLE
For B20, the “binding in a display sort” value is “not found”.

B21: design_601_c3fd07b4-2f34-4ad8-bd4e-2749faf628eb_1485_dldesign_0_cycle1_af2pred (protein)
chain: GYKERAKKEIEEAKKNLEKAKADPSTAVSLLTDAIAHANAAKSLAEKLEKTDPETGKELIEEAKEIREEAKKVLAERNAA
Take B21: the “binding in a display sort” value is “not found”.

B22: design_600_24101276-ad9d-4944-b73e-53bb160363ad_1809_dldesign_0_cycle1_af2pred (protein)
chain: SMEKEEAVKRREKAIEKGEKAIEEAAKEGIEAAEKAKEVMKELKKEAEKFGKETGPEGEKAAKTIKRIAENTEHGLEAIIRREKE
For B22, the “binding in a display sort” value is “not found”.

B23: design_600_24101276-ad9d-4944-b73e-53bb160363ad_1872_dldesign_0_cycle1_af2pred (protein)
chain: HSEEELKLLERMREIRKRAKEAVKLLKELGEKELGEKYAKEIADLLYQSIDDPENQEKYVEEAEAKAEELEKLAEEAKKKAEE
As for B23, the “binding in a display sort” value is “binds (active)”.

B24: design_601_c3fd07b4-2f34-4ad8-bd4e-2749faf628eb_731_dldesign_0_cycle1_af2pred (protein)
chain: AEAKKELTEEVFEALEYRNEIERKDPELGKKARELLRKAFEEGRKLIKADPEEGTKKAAEIVKKVREEIKKLAE
As to B24, the “binding in a display sort” value is “not found”.

B25: design_600_24101276-ad9d-4944-b73e-53bb160363ad_2105_dldesign_0_cycle1_af2pred (protein)
chain: NMEEAKKLLKETEKAAKKAVEIAGEEAKPAAEKAIKVAEKFLKYGDVEALKDILAATKAYLAKVEAEKAAAA
For B25, the “binding in a display sort” value was “not found”.

B26: design_601_c3fd07b4-2f34-4ad8-bd4e-2749faf628eb_461_dldesign_0_cycle1_af2pred (protein)
chain: SAEEEAKKLLEEVKKAMSAANFAMAEDLEEGEKAWEEAKKKAKELLEKAEKLNKEEAKKVKEAVEKGEKTYKRIKKDHEEAEKRAKER
In the case of B26, the “binding in a display sort” value was “not found”.

B27: design_600_24101276-ad9d-4944-b73e-53bb160363ad_2181_dldesign_0_cycle1_af2pred (protein)
chain: MSAAADAQLLLERAEQALAAAEANPELAPAANERIAAAAERLLGPEAAAALRAIAEEHADDPVAAVRAQYEYVAALAEKAEA
As to B27, the “binding in a display sort” value was “not found”.

B28: design_600_24101276-ad9d-4944-b73e-53bb160363ad_2321_dldesign_0_cycle1_af2pred (protein)
chain: AQKAKNEAESLLTRAEQALEAGVSGDAEQAKKAAEKIEEYAKKAEEIGKKYPEVKEYAEKKAEEIKELAKKAKEAAKKK
On to B28, for which the “binding in a display sort” value is “not found”.

B29: design_601_c3fd07b4-2f34-4ad8-bd4e-2749faf628eb_334_dldesign_0_cycle1_af2pred (protein)
chain: DPASEEAKKLADKMRTAQRLFKQAGLALKEGKRDVDAVAEGYALAKEADPEFAEALEEALKKSVGEEKGTALIEEAKALAKAKAAA
With B29, the “binding in a display sort” value is “not found”.

B30: design_601_c3fd07b4-2f34-4ad8-bd4e-2749faf628eb_503_dldesign_0_cycle1_af2pred (protein)
chain: AEKAIGNAHAYKNILKSEAEWSKKLPLEERKKRLKELVEEIAKIAAEAGEEVAEKFRKEAEAFAEEALKKQEEE
Regarding B30, the “binding in a display sort” value is “not found”.

B31: design_600_24101276-ad9d-4944-b73e-53bb160363ad_1889_dldesign_0_cycle1_af2pred (protein)
chain: MAEKEALIAELKAKAAEAKAKGAAGSAGEQFQWDVIAAGYEKGAEAAKKAKTAEEAKKAAKEAVEKAKRVAEHIKKSEEEAEKRA
Regarding B31, the “binding in a display sort” value was “not found”.

B32: design_600_24101276-ad9d-4944-b73e-53bb160363ad_2034_dldesign_0_cycle1_af2pred (protein)
chain: DEKVKKAKEEAEKISKEGVELAKKGAENPEKYEEYEKKAKELFDKAMAIAKEVAKENPEGGAKIAEIVHTLRAEAKAVIAKIK
B32: the “binding in a display sort” value was “not found”.

B33: design_601_c3fd07b4-2f34-4ad8-bd4e-2749faf628eb_475_dldesign_0_cycle1_af2pred (protein)
chain: DEFTEKAKEFAEEVKKKSKELVAKAEAGDAETAKEKRKEAVKLLSEAFSLSVKAKKESKEAYEYMKEAEEIASDAVIKISEIEKKKAA
With B33, the “binding in a display sort” value was “not found”.

B34: design_601_c3fd07b4-2f34-4ad8-bd4e-2749faf628eb_592_dldesign_0_cycle1_af2pred (protein)
chain: SSADILREYRRALQEATKAAAAADPANKEEILKEGAKAREEVVDAFSESDELGKKTAEEQLAKIKARKKAAE
B34: the “binding in a display sort” value is “not found”.

B35: design_601_c3fd07b4-2f34-4ad8-bd4e-2749faf628eb_83_dldesign_0_cycle1_af2pred (protein)
chain: NEEAKKAYEKAKKVIEKVLKLAKENPELAEAEEQAKKALEKAEEGLKKGDVGLTESALTRAEHLLEVAEAKIAA
For B35, the “binding in a display sort” value is “not found”.

B36: design_600_24101276-ad9d-4944-b73e-53bb160363ad_1967_dldesign_0_cycle1_af2pred (protein)
chain: GNKKLAAELLKKSIEYFIEAVKSKKLSTASGYASKSAVYFAKAVYVGTGVPPEVAYKVRLIVLEIGLKAIEKRQEELKKKE
Turning to B36, the “binding in a display sort” value is “not found”.

B37: design_600_24101276-ad9d-4944-b73e-53bb160363ad_2244_dldesign_0_cycle1_af2pred (protein)
chain: MEEEKKKEEKKKELKEKLKELEKKAEEAAKAAKADPAHLPELAAVAQELYQLSAEAEFEGDKETAEKAKEVARKAREVGKAARAA
Regarding B37, the “binding in a display sort” value was “not found”.

B38: design_600_24101276-ad9d-4944-b73e-53bb160363ad_1928_dldesign_0_cycle1_af2pred (protein)
chain: GALEEAKKVIEDARDKLSAVAAKKSPEYAKEVADNLEKVAKGEGVKEHATRAAEVLAEADPENAAELKKYLAEAVQTYLQLRAEAEK
Take B38: the “binding in a display sort” value was “not found”.

For the origin of these results see PMC13494018.
